Screening results as filed in PubChem BioAssay.
SUMO Mot1 rescue = yeast Mot1-301 growth rescue at high temperature, primary screen, SUMOylation pathway inhibitor project, S. cerevisiae, ATP luminescence, 38.5C | S. cerevisiae Mot1-301 growth rescue; percent above DMSO median, 100 means doubled | 320,000 compounds, 1% hits | growth rescue, % at 18.8 µM;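 active means every valid replicate shows activation above 250% relative to neutral control wells; inactive means the rest, any valid replicate at or below 250%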;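 further: OY570 slx delta 5 strain wells were the positive control but not used for scaling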
Efflux pump inh = inhibitors of Candida efflux pumps in yeast, primary screen, S. cerevisiae, Nile Red, multiplex; 330,000 compounds, 0.44% hits; S. cerevisiae Candida pump triplex; inhibition, % at 10 µM;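 active means plate passing quality check with inhibition over a set limit, or well fluorescence over plate mean plus 4 SD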;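 further: Nile Red retained in pooled yeast measured as flow cytometry median fluorescence; 0% = buffer negative control and 100% = Enniatin B positive control; higher means more Nile Red kept so more efflux inhibition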
SKN-1 block = suppressors of acrylamide-induced Pgst-4::GFP reporter in worms, primary screen, SKN-1 inhibitor project, whole organism, uHTS, GFP/RFP fluorescence ratio, strain VP596 | C. elegans VP596 Pgst-4::GFP/RFP ratio, 24 h | inhibition, % at 21.8 µM | 360,000 compounds, 0.49% hits | AID 624304, 2012;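 active means interference check ratio from 0.5 to 1.5 plus GFP to RFP signal ratio inhibition reaching or exceeding a fixed threshold, cut at about 30% in these data, passing the limit was not always enough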
HGIII-sPLA2 inh = human group III sPLA2 inhibitors, primary screen, biochemical, QFRET, BODIPY PC-A2 liposome substrate. 370,000 compounds, 0.56% hits. AID 743126, 2013. inhibition, % at 12.2 µM. Group 3 secretory phospholipase A2 (Homo sapiens), Q9NZ20. QFRET BODIPY PC-A2 liposome hydrolysis, fluorescence;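 active means inhibition above mean plus 3 SD of compounds lying within the high and low control bounds, cut at about 19% in these data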;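 further: 0% = median of test compound wells and 100% = no enzyme DMSO wells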
Target sequence (Q9NZ20 whole entry, looked up): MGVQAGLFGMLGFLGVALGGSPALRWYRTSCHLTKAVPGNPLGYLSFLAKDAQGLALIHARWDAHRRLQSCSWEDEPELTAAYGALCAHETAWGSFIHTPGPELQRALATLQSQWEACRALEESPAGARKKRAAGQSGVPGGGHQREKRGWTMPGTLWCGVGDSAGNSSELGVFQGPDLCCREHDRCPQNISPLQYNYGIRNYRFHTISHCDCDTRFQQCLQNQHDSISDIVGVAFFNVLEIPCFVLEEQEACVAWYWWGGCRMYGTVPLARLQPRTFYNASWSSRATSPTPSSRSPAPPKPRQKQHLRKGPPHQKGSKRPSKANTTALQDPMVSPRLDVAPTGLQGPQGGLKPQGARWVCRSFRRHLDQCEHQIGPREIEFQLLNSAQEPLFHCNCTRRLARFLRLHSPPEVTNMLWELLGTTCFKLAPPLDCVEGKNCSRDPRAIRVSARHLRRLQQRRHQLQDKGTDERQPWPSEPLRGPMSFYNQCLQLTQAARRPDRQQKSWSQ
hGIII sPLA2 conf = human group III sPLA2 inhibitors, confirmation, biochemical, QFRET, triplicate. 2,000 compounds, 34% hits. shares compounds with HGIII-sPLA2 inh. recombinant hGIII-sPLA2, BODIPY PC-A2 QFRET fluorescence. inhibition, % at 12.2 µM;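 active means mean inhibition across triplicates above the hit cutoff set in the earlier primary screen, cut at about 19% in these data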;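 further: 0% = enzyme with DMSO and 100% = DMSO wells lacking enzyme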
BODIPY interf = 535nm fluorescence optical interference, confirmation, artefact control for HGIII-sPLA2 inhibitor project, biochemical, QFRET; 2,000 compounds, 8.5% hits; shares compounds with HGIII-sPLA2 inh; BODIPY FL product fluorescence interference; inhibition, % at 12.2 µM;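 active means average inhibition above the solvent-only control mean plus 3 SD, cut at about 6% in these data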;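 further: 0% = DMSO with substrate plus product and 100% = DMSO with substrate alone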
BODIPY interf DR = 535nm fluorescence optical interference, dose response, artefact control for HGIII-sPLA2 inhibitor project, biochemical, QFRET. shares compounds with HGIII-sPLA2 inh. BODIPY FL product fluorescence interference, cell-free. IC50, µM. 240 tested, under 10 active. AID 743455, 2014;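 active means IC50 at or below 10 µM; inactive means IC50 above 10 µM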
Active calls of the source: *; / = no result given. This is a sample that favours compounds with a hit; in the whole collection about 2.2% have one here.

SMILES | SUMO Mot1 rescue | Efflux pump inh | SKN-1 block | HGIII-sPLA2 inh | hGIII sPLA2 conf | BODIPY interf | others
CC(=O)c1ccc(S(=O)(=O)Nc2cccc(-c3ccc4nncn4n3)c2)cc1 | -5 | 0 | 4 | -3 | / | /
c1cncc(Oc2ccc(NCCc3c[nH]c4ccccc34)cc2)c1 | / | / | / | 12 | / | /
CCCCn1nnc(NC(=S)NC(=O)c2cccs2)n1 | 7 | 0 | 4 | 23* | 11 | -5
Cc1ccc(NC(=O)Nc2ccc3c(c2)[C@]2(CC(=O)N(CC(C)C)C2c2ccccc2)C(=O)N3C)cc1Cl (some centres not stated) | / | / | / | -22 | / | /
CCOC(=O)CCCCCC(=O)Nc1ccc2c(c1)C(=O)N([C@H](C)CO)C[C@H](C)[C@H](CN(C)C(=O)C1CCCCC1)OCCCC[C@@H](C)O2 | / | / | -15 | -3 | / | /
CC(=O)Nc1ccc(-c2csc(NNC(=O)c3ccc(C)cc3)n2)cc1 | -3 | 0 | -9 | 30* | 23* | -1
CCc1cccc(C)c1NC(=O)COC(=O)Cc1ccccc1 | / | / | -3 | 4 | / | /
O=C(OCc1ccccc1)N1CCC2CC1c1ccc(N3CCNCC3)cc12 (configuration not stated) | / | / | -8 | 31* | -4 | -35
CC(OC(=O)c1nn(C)c(=O)c2ccccc12)C(=O)NC1CCCCC1C (configuration not stated) | 4 | 0 | 9 | 19* | -2 | -5
Cc1ccccc1NC(=O)Nc1ccccn1 | -1 | 0 | 9 | 20* | 0 | -4
CCOC(=O)NC(Nc1ccc(C)cn1)(C(F)(F)F)C(F)(F)F | 13 | 0 | 11 | 11 | / | /
COc1ccc2c(-c3ccccc3)cc(SCC(N)=O)nc2c1 | 26 | 0 | 23 | 20* | 4 | -17
Cc1cc(C)n(CC(O)COc2ccccc2[N+](=O)[O-])n1 (configuration not stated) | -8 | 0 | 2 | 22* | -5 | -7
CCCCn1c(NC(=O)c2ccco2)c(S(=O)(=O)c2ccc(C)cc2)c2nc3ccccc3nc21 | / | / | 18 | -39 | / | /
Cc1ccc(NC(=S)N/N=C2/CCCCc3ccccc32)cc1 | 6 | 0 | -12 | 24* | 31* | -3 | BODIPY interf DR=>122
CCOc1ccc(OCC(=O)OCC(=O)NCC2CCCO2)cc1 (configuration not stated) | -4 | 0 | -15 | 4 | / | /
Cc1nn(-c2ccccc2)c2sc(C(=O)N3CCN(Cc4ccccc4)CC3)cc12 | / | / | / | -11 | / | /
O=C(Nc1ccc([N+](=O)[O-])cn1)c1cccnc1 | 0 | 0 | -12 | 20* | 5 | -4
Cc1cccc(/C=N/NC(=O)c2c(-c3ccccc3)noc2C)c1O | -20 | 0 | 15 | 34* | 16 | -1
CN(c1ccccc1)c1cc(=O)[nH]c(=O)[nH]1 | 223 | 0 | 0 | 28* | -1 | -3
N#Cc1ccc(OCC(=O)Nc2ccc(N3CCCC3)cc2)cc1 | -1 | 0 | 1 | 21* | 15 | -3
O=C(NNC(=S)Nc1cccc(C(F)(F)F)c1)c1cccc(Cl)c1 | 3 | 0 | 4 | 24* | 33* | 6.5*
Nc1ccc2c3c(cccc13)C(=O)N(c1ccccc1)C2=O | / | / | -18 | -406 | / | /
Cc1ccc(S(=O)(=O)N(C)c2ccc(C(=O)NCc3ccccc3F)cc2)cc1 | -6 | 0 | 15 | 0 | / | /
Cc1cc(NC(=O)CCc2c[nH]c3ccccc23)ccc1Nc1cccnc1 | / | / | / | -26 | / | /
SMILES | SUMO Mot1 rescue | Efflux pump inh | SKN-1 block | HGIII-sPLA2 inh | hGIII sPLA2 conf | BODIPY interf | others
COC(=O)[C@]12C[C@H](CC(=O)NCc3ccc(OC)c(OC)c3)C(=O)N(CCC3=CCCCC3)C1=C[C@H](COCc1ccccc1)O[C@@H]2C | / | / | / | -17 | / | /
CCCCNC(=O)C1c2ccccc2OCC(=O)N1CC(F)(F)F (configuration not stated) | / | / | 11 | 20* | -5 | -6
CCCS(=O)(=O)c1nc(S(=O)(=O)c2ccc(Cl)cc2)c(N2CCC(O)CC2)s1 | -3 | 0 | 4 | -11 | / | /
COC(=O)[C@]12C[C@H](CC(=O)NCCCCc3ccccc3)C(=O)N(Cc3ccco3)C1=C[C@H](COCc1ccccc1)O[C@@H]2C | / | / | / | -17 | / | /
COc1ccc(CCC(C)NCc2ccc(C(F)(F)F)cc2)cc1 (configuration not stated) | 292 | 0 | 27 | 18 | / | /
CC(=O)Nc1ccc(S(=O)(=O)Nc2ncccn2)cc1 | 3 | 0 | -6 | 9 | / | /
S=C(NC1CCCC1)NC1CC1 | 316 | 0 | -3 | 21* | 3 | -5
CN(CC(=O)Nc1ccc(F)c(F)c1F)C(=O)c1ccc2c(c1)S(=O)(=O)N=C1CCCCCN12 | 89 | 0 | 16 | 6 | / | /
Cc1cccc[n+]1CC(=O)/C=C1\N(C)c2ccccc2C1(C)C | 5 | 0 | 51 | 1 | / | /
O=C(O)C(C/C(=N/O)c1ccc(Br)cc1)P(=O)(c1ccccc1)c1ccccc1 (configuration not stated) | -16 | 0 | -7 | 21* | 2 | -7
CCCCNCc1nc2ccccc2c(=O)[nH]1 | 17 | 0 | -7 | 27* | 15 | -2
CCN(CC)S(=O)(=O)c1ccc(C(=O)Oc2coc(CSc3nc(C)cc(C)n3)cc2=O)cc1 | 8 | 0 | 3 | 21* | -29 | -29
CCOc1ccc(C(=O)Nc2ccc(C(=O)N3CCOCC3)cc2)c(OCC)c1 | 1 | 1 | 5 | 1 | / | /
CC(OC(=O)c1cc(=O)[nH]c2ccccc12)C(=O)NC1CCCC1 (configuration not stated) | 2 | 0 | -8 | 6 | / | /
CC(C)C[C@@H]1COc2cccc(N3CCC[C@@H]3CO)c2S(=O)(=O)N1 | / | / | -1 | 5 | / | /
O=C(C(=O)N1CCC(CNS(=O)(=O)c2ccc(C(F)(F)F)cc2)CC1)c1cccs1 | / | / | / | -7 | / | /
C=CCN=c1scc(-c2ccco2)n1/N=C/c1ccc(O)c(O)c1O | 85 | 0 | 8 | 24* | 37* | -1 | BODIPY interf DR=>122
Cc1ncc(CO)c(/C=N/NC(=S)Nc2ccc(F)cc2)c1O | 6 | 0 | 3 | 20* | 20* | -5
Cc1ccc(C(O)c2ncc(-c3cccc(C(F)(F)F)c3)[nH]2)cc1F (configuration not stated) | / | / | -9 | -6 | / | /
